The record followed here is PubChem BioAssay (EPA / NIEHS).

Common to all, as to details: mRNA level, 48 h; actives raise or lower the signal
Read-out in assay [1]: Early growth response protein 1 (EGR1) transcription factor, EGR1 (gene 1958)
Description: LTEA_HepaRG_EGR1: Life Technologies and Expression Analysis (LTEA) Assay for Early growth response protein 1 (EGR1) transcription factor using HepaRG (AID 2283490). A digest of the protocol: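 HepaRG, 48 h exposure, 8-pt half-log series from 100 uM, 0.5% DMSO vehicle; EGR1 transcript by TaqMan qRT-PCR (Fluidigm array), housekeeping-normalized; bidirectional fit relative to DMSO baseline.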

Read-out in assay [2]: Ezrin (EZR), EZR (gene 7430)
Kind of assay: LTEA_HepaRG_EZR: Life Technologies and Expression Analysis (LTEA) Assay for Ezrin (EZR) using HepaRG (AID 2283491). A digest of the protocol: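 EZR transcript levels came from Fluidigm qRT-PCR and were normalized to three housekeeping genes after 48 h chemical exposure of HepaRG cells. Dosing used an 8-point half-log series with a 100 uM top concentration in 0.5% DMSO, tested in duplicate; both directions were fitted versus vehicle.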

Read-out in assay [3]: Cytochrome P450 3A7 (Homo sapiens) (UniProt P24462)
Kind of assay: LTEA_HepaRG_CYP3A7: Life Technologies and Expression Analysis (LTEA) Assay for CYP3A7 using HepaRG (AID 2283492). A digest of the protocol: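 Human HepaRG liver cells, 48 h post-plating, switched to serum-free induction medium and exposed in duplicate for 48 h. Dosing: 100 uM top, half-log dilutions, 8 points, 0.5% DMSO vehicle. Read-out: CYP3A7 mRNA, gain or loss fitted against DMSO baseline.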

Read-out in a further assay: CYP3A5 (gene 1577)
Kind of assay: LTEA_HepaRG_CYP3A5: Life Technologies and Expression Analysis (LTEA) Assay for CYP3A5 using HepaRG (AID 2283493). A digest of the protocol: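 Readout was CYP3A5 mRNA by qRT-PCR. HepaRG cultures were exposed for 48 h in serum-free induction medium to chemicals at up to 100 uM, and responses were fitted in both directions relative to DMSO vehicle.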

Read-out in assay [4]: Fatty Acid-Binding Protein 1 (FABP1), FABP1 (gene 2168)
Description: LTEA_HepaRG_FABP1: Life Technologies and Expression Analysis (LTEA) Assay for Fatty Acid-Binding Protein 1 (FABP1) using HepaRG (AID 2283494). A digest of the protocol: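 qRT-PCR readout of FABP1 transcript (normalized to three housekeeping genes) after 48 h chemical exposure of HepaRG cells; eight concentrations, half-log steps, max 100 uM, 0.5% DMSO vehicle; gain or loss fitted relative to DMSO baseline.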

Read-out in assay [5]: Cytochrome P450 4A22 (Homo sapiens) (UniProt Q5TCH4)
Description: LTEA_HepaRG_CYP4A22: Life Technologies and Expression Analysis (LTEA) Assay for Cytochrome P450 4A22 (CYP4A22) using HepaRG (AID 2283495). A digest of the protocol:
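Readout is CYP4A22 transcript induction or loss, quantified by qRT-PCR and normalized to ACTB, GAPDH and POLR2A. Human HepaRG cells receive test chemicals for 48 h at eight half-log concentrations from 100 uM in 0.5% DMSO.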

Read-out in assay [6]: Cytochrome P450 7A1 (Homo sapiens) (UniProt P22680)
Kind of assay: LTEA_HepaRG_CYP7A1: Life Technologies and Expression Analysis (LTEA) Assay for Cytochrome P450 7A1 (CYP7A1) using HepaRG (AID 2283496). A digest of the protocol:
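Using 0.5% DMSO as vehicle and baseline, chemicals were tested in duplicate over an 8-point range from 100 uM on HepaRG cells for 48 h; qRT-PCR signals were normalised to ACTB, GAPDH and POLR2A.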

Read-out in assay [7]: Glutathione S-Transferase (GSTA2), GSTA2 (gene 2939)
Description: LTEA_HepaRG_GSTA2: Life Technologies and Expression Analysis (LTEA) Assay for Glutathione S-Transferase (GSTA2) using HepaRG (AID 2283497). A digest of the protocol: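 qRT-PCR readout of GSTA2 transcript, normalized to three housekeeping genes, fitted bidirectionally against 0.5% DMSO baseline. Differentiated HepaRG cells received compound for 48 h at 8 concentrations (top 100 uM, half-log steps).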

Read-out in assay [8]: Glutamate-cysteine ligase catalytic (GCLC), GCLC (gene 2729)
Description: LTEA_HepaRG_GCLC: Life Technologies and Expression Analysis (LTEA) Assay for Glutamate-cysteine ligase catalytic (GCLC) using HepaRG (AID 2283498). A digest of the protocol:
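HepaRG, 48 h exposure, 8-pt half-log series from 100 uM, 0.5% DMSO vehicle; TaqMan qRT-PCR for GCLC mRNA, housekeeping-normalized; bidirectional curve fit vs DMSO baseline.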

Read-out in assay [9]: Glutamate-cysteine ligase regulatory (GCLM), GCLM (gene 2730)
Description: LTEA_HepaRG_GCLM: Life Technologies and Expression Analysis (LTEA) Assay for Glutamate-cysteine ligase regulatory (GCLM) using HepaRG (AID 2283500). A digest of the protocol:
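In this multiplexed HepaRG gene-expression assay, GCLM mRNA change after 48 h treatment (8 concentrations, max 100 uM) was scored against DMSO by bidirectional curve fitting.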

Read-out in assay [10]: Glutathione S-transferase M3 (GSTM3), GSTM3 (gene 2947)
Kind of assay: LTEA_HepaRG_GSTM3: Life Technologies and Expression Analysis (LTEA) Assay for Glutathione S-transferase M3 (GSTM3) using HepaRG (AID 2283501). A digest of the protocol: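 HepaRG, plated 48 h, then serum-free induction medium; test chemical 48 h, duplicate; 100 uM top, half-log x8, 0.5% DMSO. Read-out: GSTM3 mRNA (TaqMan qRT-PCR, Fluidigm array). Bidirectional fit vs DMSO.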

Read-out in assay [11]: Heat shock 70 kDa protein 1 (HSPA1A), gene 3303
Description: LTEA_HepaRG_HSPA1A: Life Technologies and Expression Analysis (LTEA) Assay for Heat shock 70 kDa protein 1 (HSPA1A) using HepaRG (AID 2283502). A digest of the protocol:
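An oxidative-stress marker readout: HepaRG cells treated 48 h in duplicate with an eight-point series (highest 100 uM) had HSPA1A mRNA quantified by TaqMan qRT-PCR. Activity was fitted in both directions using 0.5% DMSO as baseline.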

Read-out in assay [12]: Hypoxia-inducible factor 1-alpha (Homo sapiens) (UniProt Q16665)
Kind of assay: LTEA_HepaRG_HIF1A: Life Technologies and Expression Analysis (LTEA) Assay for Hypoxia-inducible factor 1 (HIF1A) Trancription factor using HepaRG (AID 2283503).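 Also: HIF1A transcript by TaqMan qRT-PCR normalized to ACTB GAPDH and POLR2A.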 A digest of the protocol: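 Gain- or loss-of-signal HIF1A mRNA changes are fitted against a DMSO baseline. HepaRG cultures receive eight concentrations, highest 100 uM, for 48 h in serum-free induction medium with 0.5% DMSO.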

Read-out in assay [13]: 3-Hydroxy-3-Methylglutaryl-CoA Synthase 2 (HMGCS2), HMGCS2 (gene 3158)
Kind of assay: LTEA_HepaRG_HMGCS2: Life Technologies and Expression Analysis (LTEA) Assay for 3-Hydroxy-3-Methylglutaryl-CoA Synthase 2 (HMGCS2) using HepaRG (AID 2283504). A digest of the protocol: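 HepaRG, plated 48 h then switched to serum-free induction media; cmpd 8-pt, max 100 uM, 1/2-log, 0.5% DMSO, n=2, 48 h. HMGCS2 mRNA by Fluidigm TaqMan qRT-PCR, ACTB/GAPDH/POLR2A norm; bidirectional fit vs DMSO.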

Read-out in the next assay: HGF (gene 3082)
Description: LTEA_HepaRG_HGF: Life Technologies and Expression Analysis (LTEA) Assay for Hepatocyte Growth Facto (HGF) using HepaRG (AID 2283505). A digest of the protocol: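 Read-out is HGF transcript level by qRT-PCR, normalized to three housekeeping genes, fitted bidirectionally against 0.5% DMSO vehicle. Human HepaRG cells received test chemicals for 48 h at up to 100 uM.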

Read-out in assay [14]: Insulin Like Growth Factor 1 (IGF1), IGF1 (gene 3479)
Description: LTEA_HepaRG_IGF1: Life Technologies and Expression Analysis (LTEA) Assay for Insulin Like Growth Factor 1 (IGF1) using HepaRG (AID 2283506). A digest of the protocol: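 Endpoint: IGF1 mRNA change by qRT-PCR, housekeeping-normalized, fitted bidirectionally relative to 0.5% DMSO vehicle. Human HepaRG cells were treated 48 h in serum-free induction medium, eight half-log concentrations topping at 100 uM.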

Read-out in assay [15]: Intercellular Adhesion Molecule 1 (ICAM1), ICAM1 (gene 3383)
Description: LTEA_HepaRG_ICAM1: Life Technologies and Expression Analysis (LTEA) Assay for Intercellular Adhesion Molecule 1 (ICAM1) using HepaRG (AID 2283507). A digest of the protocol:
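Readout is qRT-PCR mRNA level, normalized to three housekeeping genes and fitted bidirectionally against 0.5% DMSO vehicle. Human HepaRG cultures received compound for 48 h, top concentration 100 uM with half-log dilutions.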

Read-out in assay [16]: Insulin-like growth factor-binding protein 1 (IGFBP1), IGFBP1 (gene 3484)
Kind of assay: LTEA_HepaRG_IGFBP1: Life Technologies and Expression Analysis (LTEA) Assay for Insulin-like growth factor-binding protein 1 (IGFBP1) using HepaRG (AID 2283508). A digest of the protocol: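 Thawed HepaRG cells are plated for 48 h, switched to serum-free induction medium, then dosed in duplicate for another 48 h (100 uM top, half-log steps). Lysates in RLT go to qRT-PCR, and gain or loss of signal is fitted relative to vehicle.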

Read-out in assay [17]: Interleukin 6 (IL6), IL6 (gene 3569)
Kind of assay: LTEA_HepaRG_IL6: Life Technologies and Expression Analysis (LTEA) Assay for Interleukin 6 (IL6) using HepaRG (AID 2283509). A digest of the protocol: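 qRT-PCR read-out of IL6 transcript, normalized to three housekeeping genes, after 48 h chemical exposure of HepaRG cells; 8-point half-log series, top 100 uM, 0.5% DMSO vehicle. Bidirectional curve fitting against DMSO baseline.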

The source made the active and inactive calls. The calls were made as follows: active = hit-call score of the fitted dose curve at least 0.9, where 1 is the maximum; inactive = score below 0.9.

Hypoxia-inducible factor 1-alpha (Homo sapiens), sequence (Q16665 whole entry, looked up): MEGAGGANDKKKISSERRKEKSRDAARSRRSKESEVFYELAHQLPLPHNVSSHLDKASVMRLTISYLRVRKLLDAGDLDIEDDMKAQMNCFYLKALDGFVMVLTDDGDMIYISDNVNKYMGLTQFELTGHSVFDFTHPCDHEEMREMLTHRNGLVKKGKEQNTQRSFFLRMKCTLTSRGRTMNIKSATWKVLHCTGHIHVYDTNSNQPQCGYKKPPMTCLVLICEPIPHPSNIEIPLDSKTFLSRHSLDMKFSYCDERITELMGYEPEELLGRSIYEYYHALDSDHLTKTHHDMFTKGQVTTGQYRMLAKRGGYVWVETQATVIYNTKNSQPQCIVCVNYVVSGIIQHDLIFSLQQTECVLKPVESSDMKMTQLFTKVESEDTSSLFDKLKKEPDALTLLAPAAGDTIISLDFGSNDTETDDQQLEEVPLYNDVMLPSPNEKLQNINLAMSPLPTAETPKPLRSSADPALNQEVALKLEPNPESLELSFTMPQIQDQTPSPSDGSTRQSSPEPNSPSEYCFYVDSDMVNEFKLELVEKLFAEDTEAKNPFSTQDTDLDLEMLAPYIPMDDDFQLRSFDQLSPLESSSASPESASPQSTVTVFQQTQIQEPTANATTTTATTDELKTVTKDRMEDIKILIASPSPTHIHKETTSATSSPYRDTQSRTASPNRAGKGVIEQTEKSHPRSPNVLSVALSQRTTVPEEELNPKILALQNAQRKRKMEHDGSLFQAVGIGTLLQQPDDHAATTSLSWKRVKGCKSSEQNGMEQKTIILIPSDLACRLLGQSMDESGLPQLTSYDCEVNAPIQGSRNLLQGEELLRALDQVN
Cytochrome P450 3A7 (Homo sapiens), sequence (P24462 whole entry, looked up): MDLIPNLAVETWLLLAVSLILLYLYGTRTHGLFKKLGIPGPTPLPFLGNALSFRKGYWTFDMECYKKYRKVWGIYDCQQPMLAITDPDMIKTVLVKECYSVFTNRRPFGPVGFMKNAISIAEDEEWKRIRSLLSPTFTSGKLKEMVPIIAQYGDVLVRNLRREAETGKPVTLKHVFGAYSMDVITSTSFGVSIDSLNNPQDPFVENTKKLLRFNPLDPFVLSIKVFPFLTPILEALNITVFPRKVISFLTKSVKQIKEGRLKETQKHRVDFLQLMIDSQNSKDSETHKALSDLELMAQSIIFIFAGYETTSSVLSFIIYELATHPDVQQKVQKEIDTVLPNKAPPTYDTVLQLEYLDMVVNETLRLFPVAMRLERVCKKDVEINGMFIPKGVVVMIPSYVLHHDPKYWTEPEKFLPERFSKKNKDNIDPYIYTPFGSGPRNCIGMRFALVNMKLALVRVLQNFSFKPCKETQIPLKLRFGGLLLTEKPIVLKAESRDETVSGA

What is called AC50 is the concentration at which the activity in the assay is half-maximal. With `C[C@H]1[C@H](c2ccc(Cl)cc2)SC(=O)N1C(=O)NC1CCCCC1`, the outcome (in assay [1]; with CYP3A5 (gene 1577); in assay [10]; in [11]; in assay [12]; in the assay with HGF (gene 3082)) was inactive. Further, the AC50 in assay [2] was 77.9 µM (active); in [3] it was 61.6 µM (active); in assay [4], 55.8 µM (active); in [5], 47.1 µM (active); in assay [6] it was 78.9 µM (active); in assay [7], 79.3 µM (active). Also, the AC50 in [8] was 67.4 µM (active); in [9], 73.5 µM (active); in assay [13] it was 38.2 µM (active); in assay [14], 40.1 µM (active); in [15] it was 81.3 µM (active); in assay [16] it was 75.4 µM (active). In assay [17], the AC50 was 77.7 µM (active).
Consider `CNC(=O)Oc1cccc(N=CN(C)C)c1`, for which the molecule was classed as inactive (in assay [1]; in [2]; in assay [3]; with CYP3A5 (gene 1577); in [4]; in assay [5]). For the same molecule, the result in [6], in assay [7], in assay [8], in assay [9], in assay [10] and in [11] was inactive. The molecule was called inactive (in assay [12]; in assay [13]; in the assay with HGF (gene 3082); in assay [14]; in assay [15]; in assay [16]). Further, the result in assay [17] was inactive.
